Bioassay records deposited in PubChem BioAssay by several laboratories.
CHT block: inhibits the human high affinity choline transporter | CHT-expressing cells, membrane potential dye, choline response; active compounds read low | hit rate 0.86% among 310,000 | B-score at 10 µM;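 active = B-score over 3 SD under the library average, and starting fluorescence ratio not unusually high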;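 note: choline stimulus applied at its EC90 after an EC20 pre-addition; B-score computed on integrated fluorescence ratio after choline addition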
Target sequence (Q9GZV3 whole entry, looked up): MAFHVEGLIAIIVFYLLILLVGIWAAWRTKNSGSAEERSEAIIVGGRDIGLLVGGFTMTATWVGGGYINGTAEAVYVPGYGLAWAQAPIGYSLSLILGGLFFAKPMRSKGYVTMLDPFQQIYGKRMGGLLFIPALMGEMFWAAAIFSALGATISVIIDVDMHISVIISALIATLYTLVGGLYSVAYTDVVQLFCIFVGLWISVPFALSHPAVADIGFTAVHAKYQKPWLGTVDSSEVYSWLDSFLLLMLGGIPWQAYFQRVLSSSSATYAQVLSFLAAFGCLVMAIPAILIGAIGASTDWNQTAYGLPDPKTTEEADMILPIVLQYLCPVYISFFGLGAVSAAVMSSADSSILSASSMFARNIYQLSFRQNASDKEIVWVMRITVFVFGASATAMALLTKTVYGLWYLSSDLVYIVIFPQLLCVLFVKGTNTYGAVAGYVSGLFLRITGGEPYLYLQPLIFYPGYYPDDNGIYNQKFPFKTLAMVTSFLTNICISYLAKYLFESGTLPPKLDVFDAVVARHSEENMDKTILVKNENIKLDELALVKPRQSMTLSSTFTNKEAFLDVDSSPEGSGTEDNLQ
NALP3 yeast inh: inhibitors of NALP3 inflammasome in yeast; Yeast reconstituted NLRP3/ASC/caspase-1, beta-gal luminescence, 24 h; inhibition, % at 10 µM; hit rate 0.39% among 330,000;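 active = inhibition of 50% or more; inactive = inhibition below 50%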;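 note: plate controls were induced DMSO wells for no effect and uninduced yeast grown without galactose for full effect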
A1 inh: inhibitors of the anti-apoptotic protein A1, read as caspase activation; MEF A1-2A-BIM cells, Caspase-Glo 3/7 luminescence, 3 h; percent of clofoctol response, vehicle zero; caspase activation, % (no concentration beside the values); hit rate 0.066% among 330,000; AID 2462;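 active = over half of replicate activation scores above 10%, or exactly half above 10 with the replicate mean above 10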
SUMO Mot1 rescue: SUMOylation pathway inhibition by Mot1-301 growth rescue; S. cerevisiae Mot1-301 growth rescue, ATP luminescence, 38.5C; percent above DMSO median, 100 means doubled; growth rescue, % at 18.8 µM; hit rate 1% among 320,000; AID 2716;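 active = every valid replicate shows activation above 250% relative to neutral control wells; inactive = the rest, any valid replicate at or below 250%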;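 note: OY570 slx delta 5 strain wells were the positive control but not used for scaling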
NALP1 yeast inh: blocks the NALP1 inflammasome reconstituted in yeast. S. cerevisiae NALP1/ASC/caspase-1 growth, X-gal OD620, 72 h. inhibition, % at 10 µM. hit rate 0.61% among 280,000; in the data active = inhibition mostly above about 24%, no sharp cut-off; inactive = mostly below about 32%
CHT PAM: allosterically activates the human high affinity choline transporter. AID 488977. Q9GZV3. hit rate 0.49% among 310,000. B-score at 10 µM. CHT-expressing cells, membrane potential dye, choline EC20; active compounds read high; LV-AA mutant CHT in HEK293 cells;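 active = initial fluorescence not abnormally high and integrated response B-score, plate-corrected, over 3 SD above library mean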
Starred values were filed as active, the others as inactive; i = inactive; / = no result given; + = active, no number. Hits are enriched below; roughly 3% of the tested compounds scored in any of these assays.

SMILES	CHT block	NALP3 yeast inh	A1 inh	SUMO Mot1 rescue	NALP1 yeast inh	CHT PAM
C[C@H]1[C@H](c2ccccc2)C[C@@H](C(=O)O)C1(C)C	i	-16.7	2.4	-6.3	/	i
CC(=O)c1ccc(OCc2cc(C(=O)N(C)C(C)c3nccs3)no2)cc1 (centres undefined)	/	-1.9	/	/	9.1	/
CCCc1nnc2n1N=C(c1ccc(OC)c(OC)c1)CS2	-5.02*	14.1	1.2	0.6	8.6	i
CSc1ccc(CN2CCC(Oc3ccc(C(=O)N4CCCC4)cc3)CC2)cc1	i	23.2	-0.4	276.9*	29.9	i
O=C(NC(=S)Nc1ccc2[nH]c(=O)[nH]c2c1)c1ccccc1[N+](=O)[O-]	i	9.2	-1.0	-2.4	16.2	i
CC(C)NC(=O)Nc1cccc2c1O[C@H](CN(C)C(=O)NC1CCCCC1)[C@@H](C)CN([C@H](C)CO)C2=O	/	14.4	-1.2	-7.3	/	/
CCCOc1ccc(NC(=O)CC2Nc3ccccc3NC2=O)cc1 (centres undefined)	i	17.2	-0.1	571.4*	7.0	i
CC(C)(C)C(=O)Nc1ccc(S(=O)(=O)c2ccc(NC(=O)C(C)(C)C)cc2)cc1	i	-1.6	0.6	319.7*	3.3	i
O=C(NC12CC3CC(CC(C3)C1)C2)C1CCCN1C(=O)Nc1ccccc1 (centres undefined)	i	11.8	0.1	-9.0	-1.6	i
COc1ccccc1-n1c(C)c(C(=O)O)c2cc(OC)c3ccccc3c21	i	6.4	0.0	31.0	19.6	i
COc1ccccc1-c1cc(C(F)(F)F)nc(S(=O)(=O)CCCC(=O)NC(C)C)n1	i	18.4	8.5*	37.3	22.5	i
CC(=O)c1ccc(S(=O)(=O)N(C)CCCC(=O)NCc2ccc3c(c2)OCO3)cc1	/	22.7	/	/	/	/
CN1CCc2cc3c(c4c2[C@H]1[C@H](O)c1ccccc1-4)OCO3	i	35.6	0.3	-7.4	-6.9	i
CCS(=O)(=O)Nc1ccc(-c2cc(-c3ccccc3)c3cc(C)ccc3n2)cc1	i	/	1.0	-5.8	36.0	i
CC(=O)Nc1ccc(NC(=O)C(=O)NCC(c2ccco2)N2CCc3ccccc32)cc1 (centres undefined)	i	13.4	32.2*	6.6	/	i
Cc1ccc(S(=O)(=O)NCc2csc(-c3cccs3)n2)cc1	i	7.4	0.3	2.1	/	i
Cc1ccc(CNC(=O)CCS(=O)(=O)c2ccc(Br)s2)cc1	i	8.4	0.4	-10.4	43.1*	i
CC1CCCCC1NC(=O)C1CCN(S(=O)(=O)c2ccc(-n3cnnn3)cc2)CC1 (centres undefined)	i	-0.9	1.2	330.3	10.1	i
Cc1cccc(C(=O)N[C@H](C(=O)Nc2nnc(C3CC3)s2)C(C)C)c1	i	11.0	0.3	-4.9	2.8	i
Cc1ccc(C)c(C(=O)CN2C3=NCCCN3c3ccccc32)c1	i	-8.1	-0.3	3.5	33.3*	i
CSc1nc(N(C)C)nc(N(C#N)CCOC(C)=O)n1	i	12.1	0.8	655.7*	7.1	i
FC(F)(F)c1nc(Oc2ccccc2)c2ccccc2n1	i	10.4	-0.6	16.5	30.9	i
COc1ccc(C(=O)N2CCC(n3nccc3NC(=O)C3CC3)CC2)cc1F	i	2.6	0.9	14.3	17.4	i
O=S(=O)(c1ccc(F)cc1)N1CCC2(CC1)OCCN2S(=O)(=O)c1cccs1	i	7.5	1.0	-17.7	/	i
CC[n+]1c(/C=C2\Sc3ccccc3N2C)ccc2cccc(C)c21	/	/	/	/	100.3*	/
COCCN(C(=O)COC(=O)c1cc2ccccc2cc1OC)c1c(N)n(Cc2ccccc2)c(=O)[nH]c1=O	i	-0.9	-0.8	-17.4	/	i
CC1CN(S(=O)(=O)c2ccc(-c3nc4ccccc4s3)cc2)CC(C)O1 (centres undefined)	i	1.7	0.9	-14.9	30.4*	i
O=S(=O)(c1cccs1)N1CCN(c2ncccn2)CC1	i	-32.1	0.5	+	2.9	i
